Experimental data from article PMC4242493, “Sequence specificity incompletely defines the genome-wide occupancy of Myc”.
Over roughly 33,000 sequences, “normalized occupancy” has its median near 0.075; the highest 2% begin near 0.095. This is one part of a sample in which the highest values are shown more often than they occur.

What follows are sequences tested against MaxL homodimer (Homo sapiens, UniProt P61244 1-160) (assay: universal protein-binding microarray (PBM); PBS-based mixture, 10 nM His-tagged protein dimer, 2% milk, 200 ng/uL BSA, 50 ng/uL salmon testes DNA, 0.02% TX-100; detection with Alexa 488 anti-His antibody;; high values mean tight binding). Settings: protein: recombinant; tags: C-terminal His-tag (pET21a); chain copies: 2; dsDNA, one strand shown.
Chain of MaxL homodimer (P61244 whole entry): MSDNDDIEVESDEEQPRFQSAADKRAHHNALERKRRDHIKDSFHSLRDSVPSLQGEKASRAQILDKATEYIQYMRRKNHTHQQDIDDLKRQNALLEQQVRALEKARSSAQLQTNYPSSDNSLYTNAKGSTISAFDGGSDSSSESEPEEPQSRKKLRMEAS
Outline: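 A His-tagged protein dimer at 10 nM was incubated on Agilent 4 x 44 K arrays of the 'all 10-mer' universal design, then labelled with 10 ng/μL fluorophore-conjugated anti-His antibody and scanned on a GenePix 4400A. A fluorescence intensity was assigned to each 8-mer. Binding occupancy is each such intensity normalised to that of the highest-ranked one.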
CGTACACG was tested, and the binding signal was 0.0971 normalized occupancy. Work on ATATGCCA yielded a binding signal of 0.0822 normalized occupancy. Work on ATTGCGCG yielded a binding signal of 0.0747 normalized occupancy. AATGTGGC was tested, and the binding signal was 0.0898 normalized occupancy. In the case of CACCCATG, the binding signal is reported as 0.1 normalized occupancy. AGTATTAT was tested, and the binding signal was 0.0827 normalized occupancy. CGTTATAA was tested, and the binding signal was 0.079 normalized occupancy. In the case of AAAGCATA, the binding signal is reported as 0.0783 normalized occupancy. Work on CAACCGTA yielded a binding signal of 0.0753 normalized occupancy. Work on AGTGTGTG yielded a binding signal of 0.0828 normalized occupancy. Work on AACATGTT yielded a binding signal of 0.0895 normalized occupancy. In the case of ATGTAGGC, the binding signal is reported as 0.0776 normalized occupancy. AGAGTTTG was tested, and the binding signal was 0.073 normalized occupancy. CGTGTGAC was tested, and the binding signal was 0.0871 normalized occupancy. For CACGTGAG, the binding signal was 0.245 normalized occupancy. AATATGGC showed a binding signal of 0.0866 normalized occupancy. For AAGCACTA, the binding signal was 0.0755 normalized occupancy. In the case of ACTATAAC, the binding signal is reported as 0.0847 normalized occupancy. Work on AGTAGTAA yielded a binding signal of 0.0731 normalized occupancy. CATTAGCG showed a binding signal of 0.0779 normalized occupancy. GGCGTGAC was tested, and the binding signal was 0.0927 normalized occupancy. Work on CAGATAAA yielded a binding signal of 0.078 normalized occupancy. With CCATAGGA the binding signal was 0.0736 normalized occupancy. AAAGTGGA gave a binding signal of 0.0743 normalized occupancy. Work on AAACAGCA yielded a binding signal of 0.0759 normalized occupancy. With AGCGTGTC the binding signal was 0.0932 normalized occupancy. With ATCACATG the binding signal was 0.158 normalized occupancy. GTGCCTTA was tested, and the binding signal was 0.0789 normalized occupancy. In the case of AAAATCTC, the binding signal is reported as 0.0762 normalized occupancy. Sequence AGCGTGGC has a binding signal of 0.108 normalized occupancy. Sequence ATGGCTGC has a binding signal of 0.0809 normalized occupancy. ATGAGAAA showed a binding signal of 0.0743 normalized occupancy. For AAACGCCT, the binding signal was 0.073 normalized occupancy. With AGCGTGTA the binding signal was 0.0952 normalized occupancy. For AGTGCTGC, the binding signal was 0.072 normalized occupancy. CATGGCAG showed a binding signal of 0.0887 normalized occupancy. With ACCGGTAG the binding signal was 0.0719 normalized occupancy. CTCATTCC showed a binding signal of 0.0776 normalized occupancy. For AGATGCCG, the binding signal was 0.0739 normalized occupancy. CAGGCATG gave a binding signal of 0.0964 normalized occupancy. Sequence TATGCGCA has a binding signal of 0.0804 normalized occupancy. GATGCCCA was tested, and the binding signal was 0.0798 normalized occupancy. For CGCATGCA, the binding signal was 0.122 normalized occupancy. CTAGCACA was tested, and the binding signal was 0.0827 normalized occupancy. CTTCACCA gave a binding signal of 0.085 normalized occupancy. ACCATTGC showed a binding signal of 0.0746 normalized occupancy. For ATGGCACG, the binding signal was 0.0985 normalized occupancy. CCCCGCAG gave a binding signal of 0.072 normalized occupancy. For CGGCATGA, the binding signal was 0.0962 normalized occupancy. With AAAGAGGA the binding signal was 0.0738 normalized occupancy. For ACATGGCA, the binding signal was 0.0904 normalized occupancy. With AAACACAG the binding signal was 0.0769 normalized occupancy. Work on ACTACTAT yielded a binding signal of 0.0796 normalized occupancy. For AGCATCTC, the binding signal was 0.0746 normalized occupancy. ATAGGGAT showed a binding signal of 0.0812 normalized occupancy. Work on ATCATGGC yielded a binding signal of 0.0863 normalized occupancy. Work on AACGTGAC yielded a binding signal of 0.109 normalized occupancy. For ACATGCGA, the binding signal was 0.0989 normalized occupancy. Work on GGAGAACA yielded a binding signal of 0.0748 normalized occupancy. For ATGATTTA, the binding signal was 0.079 normalized occupancy. Work on ATCATATG yielded a binding signal of 0.0972 normalized occupancy. Work on ATCATGCA yielded a binding signal of 0.0894 normalized occupancy. AAGAATTG was tested, and the binding signal was 0.0747 normalized occupancy. With AACAGCAC the binding signal was 0.0765 normalized occupancy. ACGCCACA showed a binding signal of 0.0778 normalized occupancy. Work on CGTAATTC yielded a binding signal of 0.0757 normalized occupancy. GGCCACTA was tested, and the binding signal was 0.0777 normalized occupancy. Work on AACGCATC yielded a binding signal of 0.0731 normalized occupancy. Sequence CAATGCAC has a binding signal of 0.0848 normalized occupancy. Sequence ATGCCAAC has a binding signal of 0.0785 normalized occupancy. Sequence ACACGCAA has a binding signal of 0.087 normalized occupancy. Sequence AACGCGGC has a binding signal of 0.0757 normalized occupancy. GGACATGA was tested, and the binding signal was 0.0803 normalized occupancy. ACTGCTTC gave a binding signal of 0.0747 normalized occupancy. For AGCGTTGG, the binding signal was 0.0764 normalized occupancy. GCACGAGC gave a binding signal of 0.085 normalized occupancy. For GCCACGCC, the binding signal was 0.0925 normalized occupancy. ATGATGTG was tested, and the binding signal was 0.088 normalized occupancy. In the case of CCACGACG, the binding signal is reported as 0.0811 normalized occupancy. GTATGGAA showed a binding signal of 0.0836 normalized occupancy. For TCATGGCA, the binding signal was 0.0816 normalized occupancy. Work on CATGCTGA yielded a binding signal of 0.112 normalized occupancy. With CCCACCCA the binding signal was 0.0925 normalized occupancy. Sequence ATCGTGCC has a binding signal of 0.08 normalized occupancy. Work on CCTTCAGA yielded a binding signal of 0.0732 normalized occupancy. CATACGGG gave a binding signal of 0.0812 normalized occupancy. ATGTGGTA showed a binding signal of 0.0922 normalized occupancy. For AGTATGAG, the binding signal was 0.0766 normalized occupancy. CATCCCAG showed a binding signal of 0.0743 normalized occupancy. For AAGTGCAT, the binding signal was 0.085 normalized occupancy. CCCATGAA was tested, and the binding signal was 0.0827 normalized occupancy. Work on GGTTGACA yielded a binding signal of 0.0758 normalized occupancy. ATCGCGTC gave a binding signal of 0.0719 normalized occupancy. CCATGCGC was tested, and the binding signal was 0.121 normalized occupancy. CCACACGA gave a binding signal of 0.0959 normalized occupancy. For ACCTCGTC, the binding signal was 0.0738 normalized occupancy. In the case of ACAGCGTC, the binding signal is reported as 0.0731 normalized occupancy. Work on ACACGCAC yielded a binding signal of 0.0931 normalized occupancy. CGCTCGAG was tested, and the binding signal was 0.0757 normalized occupancy. ACACGTGC was tested, and the binding signal was 0.567 normalized occupancy. ACACACGC was tested, and the binding signal was 0.103 normalized occupancy. Sequence CACTTCAG has a binding signal of 0.0728 normalized occupancy. With GATGCCCC the binding signal was 0.0764 normalized occupancy. In the case of TCCACGCA, the binding signal is reported as 0.0885 normalized occupancy. AGTGGGTG showed a binding signal of 0.0863 normalized occupancy. With CATGTGGC the binding signal was 0.165 normalized occupancy. CATGCGGA gave a binding signal of 0.126 normalized occupancy. GCAGGTAA showed a binding signal of 0.0753 normalized occupancy. With ACTGAATC the binding signal was 0.0726 normalized occupancy. In the case of AACGTGTG, the binding signal is reported as 0.108 normalized occupancy. Work on CACGTTCA yielded a binding signal of 0.0904 normalized occupancy. Work on AACCACGC yielded a binding signal of 0.0983 normalized occupancy. AATGCCCC showed a binding signal of 0.0836 normalized occupancy. For CATACATG, the binding signal was 0.0969 normalized occupancy. For AGATGCTG, the binding signal was 0.078 normalized occupancy. For CCCACAGC, the binding signal was 0.0741 normalized occupancy. In the case of ATTCATAA, the binding signal is reported as 0.0836 normalized occupancy. CACCATGG was tested, and the binding signal was 0.0885 normalized occupancy. In the case of ACGCATGC, the binding signal is reported as 0.124 normalized occupancy. Sequence AAGAACTC has a binding signal of 0.0732 normalized occupancy. GTACAAGA gave a binding signal of 0.0806 normalized occupancy. TACTAATA gave a binding signal of 0.0814 normalized occupancy. With CATTAAGA the binding signal was 0.0765 normalized occupancy. With CTCCCGAA the binding signal was 0.0776 normalized occupancy. Work on GTCACCTA yielded a binding signal of 0.0725 normalized occupancy. ATGCGTGG showed a binding signal of 0.106 normalized occupancy. For CCACGCCA, the binding signal was 0.0991 normalized occupancy. With CCCATGTC the binding signal was 0.0854 normalized occupancy. Sequence AGGAACAG has a binding signal of 0.0793 normalized occupancy. ACTTGGTA showed a binding signal of 0.0735 normalized occupancy. For TCACTTAA, the binding signal was 0.078 normalized occupancy. In the case of CATAAATC, the binding signal is reported as 0.0857 normalized occupancy. Work on CCGCATTC yielded a binding signal of 0.072 normalized occupancy. AAGGTTTA showed a binding signal of 0.0757 normalized occupancy. Work on GAAATCAA yielded a binding signal of 0.075 normalized occupancy. For GTCGTGGA, the binding signal was 0.0856 normalized occupancy. With CTACACGC the binding signal was 0.0967 normalized occupancy. For CATTATTA, the binding signal was 0.0832 normalized occupancy. Sequence GTACGCTA has a binding signal of 0.0796 normalized occupancy. With AATCACGT the binding signal was 0.099 normalized occupancy. GAATGTGC was tested, and the binding signal was 0.0815 normalized occupancy. Work on CGCGCGGA yielded a binding signal of 0.0836 normalized occupancy. CATCACCC was tested, and the binding signal was 0.0788 normalized occupancy. Work on CGTTTAGA yielded a binding signal of 0.0747 normalized occupancy. Work on GATGACAA yielded a binding signal of 0.0764 normalized occupancy. Sequence CACATTTA has a binding signal of 0.0961 normalized occupancy. AGCACATC was tested, and the binding signal was 0.0841 normalized occupancy. CACATGGA was tested, and the binding signal was 0.162 normalized occupancy. ATATATGC showed a binding signal of 0.0867 normalized occupancy. ACATGGAC gave a binding signal of 0.0847 normalized occupancy. For AGCATACA, the binding signal was 0.087 normalized occupancy. Work on CAACATGG yielded a binding signal of 0.0932 normalized occupancy. GCCTACCC gave a binding signal of 0.0797 normalized occupancy. CACGAGAG was tested, and the binding signal was 0.0911 normalized occupancy. For GCGTGACA, the binding signal was 0.103 normalized occupancy. Sequence CAAACGTC has a binding signal of 0.0739 normalized occupancy. Work on ATATATGG yielded a binding signal of 0.0895 normalized occupancy. CACATGAA was tested, and the binding signal was 0.104 normalized occupancy. AACGTATA gave a binding signal of 0.0869 normalized occupancy. CGCGTGCC was tested, and the binding signal was 0.118 normalized occupancy. Sequence ATAACATA has a binding signal of 0.0882 normalized occupancy. ACGCGTCG showed a binding signal of 0.0769 normalized occupancy. CCATGCAC gave a binding signal of 0.0969 normalized occupancy. Work on GATCTTGC yielded a binding signal of 0.0794 normalized occupancy. With AACACGTC the binding signal was 0.0786 normalized occupancy. AATGGGGA showed a binding signal of 0.0809 normalized occupancy. Work on AAATGCGT yielded a binding signal of 0.0858 normalized occupancy. With AACGTACT the binding signal was 0.0746 normalized occupancy. In the case of AACAAGCC, the binding signal is reported as 0.0718 normalized occupancy. In the case of CAAGGGAA, the binding signal is reported as 0.0781 normalized occupancy. Sequence TCATTGCA has a binding signal of 0.0829 normalized occupancy. ACATTTTC gave a binding signal of 0.0796 normalized occupancy. In the case of ACACGCTA, the binding signal is reported as 0.0915 normalized occupancy. Sequence AGCACGCC has a binding signal of 0.0846 normalized occupancy. In the case of TGAATCCA, the binding signal is reported as 0.0757 normalized occupancy.
